Source: PubChem (several laboratories)
GalR3 antagonist = GalR3 antagonists in HEK293 cells, primary screen, cell-based, fluorescence readout; 360,000 compounds, 0.44% hits; inhibition, % at 3 µM; AID 651719, 2012; HEK293 GalR3-CNG cAMP membrane potential fluorescence; galR3 body fused to GalR1 C-terminus;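 active means inhibition above the screen-wide average plus 3 SD, cut at about 13% in these data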;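 further: forskolin and galanin both at EC90 stimulate the cells; cAMP rise reported by CNG channel membrane potential dye signal; 0% = forskolin plus galanin with DMSO and 100% = forskolin alone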
Target sequence (O60755 1-299 limits assumed): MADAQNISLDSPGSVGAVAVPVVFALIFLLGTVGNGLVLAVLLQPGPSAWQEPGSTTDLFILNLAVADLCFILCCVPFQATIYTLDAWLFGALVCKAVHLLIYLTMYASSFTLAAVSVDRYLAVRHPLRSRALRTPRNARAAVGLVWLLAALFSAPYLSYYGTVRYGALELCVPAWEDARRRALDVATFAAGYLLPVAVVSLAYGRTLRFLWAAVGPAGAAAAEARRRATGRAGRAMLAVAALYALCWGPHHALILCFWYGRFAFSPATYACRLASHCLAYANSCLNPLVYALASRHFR
Gli-Sufu block = Gli-Sufu pathway antagonists, primary screen, luciferase luminescence, Sufu-KO-LIGHT cells, uHTS; Sufu-KO-LIGHT fibroblasts, Gli luciferase reporter luminescence; inhibition, % at 5 µM; 340,000 compounds, 0.74% hits;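 active means inhibition above about 55%, limit read from the data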;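 further: 0% = DMSO-treated cells and 100% = wells with medium but no cells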
697 NFkB inh = inhibitors of PMA/ionomycin-induced NF-kB reporter, 697 cells, primary screen, B-cell NF-kB inhibitor project, cell-based, luminescence, uHTS; 697 B-cell NF-kB luciferase reporter, 16 h; inhibition, % at 4 µM; 330,000 compounds, 0.33% hits; AID 435022, 2010; in the data active means inhibition above about 35%
NR2F2 inh = NR2F2 transcriptional activity inhibitors, primary screen, cell-based, luciferase reporter, HEK293T, luminescence; HEK293T NGFI-A luciferase reporter; 370,000 compounds, 0.7% hits; inhibition, % at 8.6 µM; AID 686940, 2013;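 active means inhibition above a per-plate cutoff, mean inhibition of test wells between control levels plus 3 SD, cut at about 38% in these data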;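 further: cells cotransfected with COUP-TFII expression vector driving the NGFI-A reporter; 0% = median of COUP-TF2 test wells and 100% = reporter-only cells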
Jurkat NFkB inh = inhibitors of induced NF-kB luciferase reporter, primary screen, TCR NF-kB activation inhibitor project, cell-based, luminescence, uHTS | Jurkat, PMA/ionomycin-induced NF-kB luciferase reporter | inhibition, % at 4 µM | 330,000 compounds, 0.53% hits; in the data active means inhibition above about 50%
Jurkat NFkB conf = PMA/ionomycin-induced NF-kB reporter inhibitors, Jurkat retest, confirmation, T-cell NF-kB inhibitor project, cell-based, luminescence, single concentration; shares compounds with Jurkat NFkB inh; Jurkat NF-kB luciferase, 16 h; inhibition, % at 4 µM; 2,700 compounds, 27% hits; AID 435020, 2010;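 active means inhibition reaching about 45% at 4 µM in either replicate, limit read from the data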;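 further: plate controls were PMA/ionomycin stimulated DMSO wells for no effect and unstimulated DMSO wells for full effect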
* = called active by the depositor. Only some compounds are listed: those with a hit (about 2% of all), similar ones and a draw of the others.

For CCOC(=O)C1=NOC(C(=O)NCCO)(C(=O)C2CC2)C1 (stereo not given) the results were NR2F2 inh -2.7.
`O=C(N[C@@H](Cc1ccccc1)C(=O)NCP(=O)(O)OC(Cc1ccccc1)C(=O)O)OCc1ccccc1` (stereo not given in full) gave NR2F2 inh -4.0.
For CCOC(=O)Nc1nc(-c2ccccc2)c(C(=O)c2ccc(Cl)cc2)s1 the results were GalR3 antagonist -5.4, Gli-Sufu block -9.4, 697 NFkB inh 8.2, NR2F2 inh -38.4, Jurkat NFkB inh 53.8* and Jurkat NFkB conf 55.5*.
Cc1ccc(C)c(NC(=O)CN(C)C(=O)CSCc2c(C)noc2C)c1 was read as GalR3 antagonist 0.3, Gli-Sufu block -3.6, 697 NFkB inh -9.8, NR2F2 inh 13.5 and Jurkat NFkB inh 5.2.
`Cn1nc(C(C)(C)C)cc1C(=O)N1CCCCC1c1cc(C(=O)NCc2ccccc2)no1` (stereo not given) gave GalR3 antagonist -9.4 and NR2F2 inh 27.7.
Screening CC(=O)Nc1ccc(S(=O)(=O)N2c3ccc(F)cc3CCC2C)cc1 (stereo not given) returned GalR3 antagonist -4.8, Gli-Sufu block -1.1, 697 NFkB inh -20.6, NR2F2 inh 13.5, Jurkat NFkB inh 56.5* and Jurkat NFkB conf 42.0.
Screening COc1cc(F)c(S(=O)(=O)N2CCCN(S(=O)(=O)c3cccc(N)c3)CC2)c(F)c1 returned NR2F2 inh 23.4.
CNC[C@H](CC1CCCCC1)NC[C@H](Cc1ccccc1)NCCC12CC3CC(CC(C3)C1)C2 was read as GalR3 antagonist -3.2, Gli-Sufu block -11.0, 697 NFkB inh 21.2, NR2F2 inh 16.1, Jurkat NFkB inh 91.2* and Jurkat NFkB conf 45.2.
Screening COC(=O)[C@H](C(C)C)N1Cc2nnn(CC3CCCCC3)c2-c2ccccc2S1(=O)=O returned NR2F2 inh 0.5.
COc1ccc(/C=C2\SC(=S)N(CCCC(=O)Nc3cccc(C(=O)O)c3)C2=O)cc1OC was read as GalR3 antagonist -3.3, Gli-Sufu block 7.9, 697 NFkB inh 7.8, NR2F2 inh 11.9 and Jurkat NFkB inh 4.4.
`O=C(C#Cc1ccccc1)c1ccco1` gave GalR3 antagonist -3.5, Gli-Sufu block -6.6, 697 NFkB inh -61.9, NR2F2 inh -8.5, Jurkat NFkB inh 50.7* and Jurkat NFkB conf 18.1.
For COC(=O)[C@]12C[C@H](CC(=O)N3CCSCC3)C(=O)N(Cc3ccc(Cl)cc3Cl)C1=C[C@H](COCc1ccccc1)O[C@@H]2C the results were NR2F2 inh 18.4.
For CCc1nnc(NC(=O)CSc2nnc3c(C)cc4c(C)ccc(C)c4n23)s1 the results were GalR3 antagonist -2.4, Gli-Sufu block 1.5, 697 NFkB inh -19.3, NR2F2 inh -1.5 and Jurkat NFkB inh 31.9.
For CC1CCCN(CCCNS(=O)(=O)c2cc3c(cc2Br)CCN3C(=O)C2CC2)C1 (stereo not given) the results were NR2F2 inh -0.1.
CN(CCc1ccccc1)C(=O)c1cc2ccccn2n1 was read as NR2F2 inh -8.8.
Screening O=C1CC(c2cc(F)ccc2F)c2cc3c(cc2N1)CCC3 (stereo not given) returned GalR3 antagonist -2.7, Gli-Sufu block 4.1, 697 NFkB inh -76.8, NR2F2 inh 3.5, Jurkat NFkB inh 71.1* and Jurkat NFkB conf 51.7*.
Screening O=C(Nc1ccccc1)Nc1ccccc1NS(=O)(=O)c1cccs1 returned GalR3 antagonist -5.4, Gli-Sufu block 2.6, 697 NFkB inh 14.1, NR2F2 inh 8.3 and Jurkat NFkB inh 7.6.
O=C(NC12CC3CC(CC(C3)C1)C2)c1ccc(-c2ccccc2Cl)o1 was read as GalR3 antagonist 1.4, Gli-Sufu block 23.8, 697 NFkB inh -216.9, NR2F2 inh -4.6, Jurkat NFkB inh -157.7 and Jurkat NFkB conf -59.8.
For COc1cccc(-c2noc(-c3cccnc3)n2)c1 the results were GalR3 antagonist -4.6, Gli-Sufu block -32.0, 697 NFkB inh -154.7, NR2F2 inh -62.5 and Jurkat NFkB inh -89.5.
For Cc1cc(N2CCN(S(=O)(=O)c3ccc(Br)cc3)CC2)n2ncnc2n1 the results were GalR3 antagonist -5.4, Gli-Sufu block 5.8, 697 NFkB inh -17.7, NR2F2 inh -5.0 and Jurkat NFkB inh -1.8.
Screening COc1ccc(-c2coc3cc4oc(=O)c5ccccc5c4cc23)cc1F returned GalR3 antagonist 8.7, Gli-Sufu block 42.1, 697 NFkB inh -59.7, NR2F2 inh -1.7, Jurkat NFkB inh 73.3* and Jurkat NFkB conf 2.9.
For COc1ccc(-c2nc(-c3cccc(C)c3)no2)cc1OC the results were Gli-Sufu block -72.5, 697 NFkB inh -85.7 and Jurkat NFkB inh -92.1.
`Cc1cccc(S(=O)(=O)Nc2ccc(-c3nc4ccc(C)cc4s3)cc2)c1` gave GalR3 antagonist -5.3, Gli-Sufu block -82.6, 697 NFkB inh -165.0, NR2F2 inh -31.7, Jurkat NFkB inh -178.8 and Jurkat NFkB conf -52.0.
C[C@H]1C(=O)CC[C@@]23CCCN2C(=O)CCC[C@@H]13 was read as NR2F2 inh 11.4.
For Cc1ccc(C2CC(c3cccs3)=NN2C(=O)CSc2nc(=O)n3cc(C)ccc3n2)cc1 (stereo not given) the results were GalR3 antagonist -4.4, Gli-Sufu block 2.3, 697 NFkB inh -10.7, NR2F2 inh 14.2 and Jurkat NFkB inh -0.2.
O=C(NCCc1ccc(F)cc1)NC12CC3CC(CC(C3)C1)C2 was read as GalR3 antagonist 0.7, Gli-Sufu block -120.8, 697 NFkB inh -124.5, NR2F2 inh -30.9 and Jurkat NFkB inh -144.9.
For NC(=O)CSc1nc(C2CC2)nc2sc3c(c12)CCCC3 the results were GalR3 antagonist -6.1, Gli-Sufu block -94.4, 697 NFkB inh -224.7, NR2F2 inh -28.1, Jurkat NFkB inh -189.3 and Jurkat NFkB conf -70.5.
Screening O=[N+]([O-])c1ccc(-c2nc(C(Cl)Cl)c3ccccc3n2)cc1 returned GalR3 antagonist -3.3, Gli-Sufu block 35.2, 697 NFkB inh -101.8, NR2F2 inh -4.8, Jurkat NFkB inh 97.4* and Jurkat NFkB conf 42.5.
Screening Cn1cc(/C=N/n2cnc3scc(-c4ccc(Cl)cc4)c3c2=O)c2ccccc21 returned GalR3 antagonist -2.0, Gli-Sufu block 27.6, 697 NFkB inh 19.4, NR2F2 inh -6.3, Jurkat NFkB inh 61.6* and Jurkat NFkB conf 50.0*.
CC1CSc2n(-c3cccc(C(F)(F)F)c3)cc(-c3ccccc3)[n+]21 (stereo not given) was read as GalR3 antagonist 2.9, Gli-Sufu block 46.4, 697 NFkB inh -11.9, NR2F2 inh 4.1 and Jurkat NFkB inh 1.2.
